Assay outcomes: PubChem BioAssay, several laboratories
sPLA2-III inh – human group III sPLA2 inhibitors, primary screen, biochemical, QFRET, BODIPY PC-A2 liposome substrate; QFRET BODIPY PC-A2 liposome hydrolysis, fluorescence; inhibition, % at 12.2 µM; actives 0.56% (n = 370,000); AID 743126, 2013;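 active = inhibition above mean plus 3 SD of compounds lying within the high and low control bounds, cut at about 19% in these data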
NR3A LBD binder – binders of NR3A ligand-binding domain, primary screen, biophysical, differential scanning fluorimetry, uHTS; NR3A LBD differential scanning fluorimetry, Tm shift; 0% = protein alone, 100% = glycine-bound protein; actives 2.5% (n = 340,000); Glutamate receptor ionotropic, NMDA 3A (GRIN3A) ligand-binding domain; Tm shift relative to glycine control, % at 25 µM; AID 1259313, 2017;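 active = melting temperature shift of at least 10% of the positive control shift, at one fixed dose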
ADAM17 inh – ADAM17 inhibitors, primary screen, biochemical, QFRET. Disintegrin and metalloproteinase domain-containing protein 17 (Homo sapiens), P78536. recombinant ADAM17, EDANS/DABCYL FRET peptide cleavage. inhibition, % at 6.95 µM. actives 0.83% (n = 370,000);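 active = inhibition above the mean of compounds lying between control limits plus 3 SD, set per campaign, cut at about 8.5% in these data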
FAS TE block – FAS thioesterase domain inhibitors, primary screen, biochemical, fluorescence intensity, uHTS; inhibition, % at 15 µM; AID 602261, 2012; recombinant FAS-TE, OMFH fluorogenic substrate, fluorescence endpoint; Fatty acid synthase (Homo sapiens), P49327; actives 0.67% (n = 360,000);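 active = compounds whose normalised, plate-corrected inhibition of enzyme fluorescence in the single-dose primary screen is 50% or more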
Target sequence (P49327 whole entry, looked up, the tested form may be a part): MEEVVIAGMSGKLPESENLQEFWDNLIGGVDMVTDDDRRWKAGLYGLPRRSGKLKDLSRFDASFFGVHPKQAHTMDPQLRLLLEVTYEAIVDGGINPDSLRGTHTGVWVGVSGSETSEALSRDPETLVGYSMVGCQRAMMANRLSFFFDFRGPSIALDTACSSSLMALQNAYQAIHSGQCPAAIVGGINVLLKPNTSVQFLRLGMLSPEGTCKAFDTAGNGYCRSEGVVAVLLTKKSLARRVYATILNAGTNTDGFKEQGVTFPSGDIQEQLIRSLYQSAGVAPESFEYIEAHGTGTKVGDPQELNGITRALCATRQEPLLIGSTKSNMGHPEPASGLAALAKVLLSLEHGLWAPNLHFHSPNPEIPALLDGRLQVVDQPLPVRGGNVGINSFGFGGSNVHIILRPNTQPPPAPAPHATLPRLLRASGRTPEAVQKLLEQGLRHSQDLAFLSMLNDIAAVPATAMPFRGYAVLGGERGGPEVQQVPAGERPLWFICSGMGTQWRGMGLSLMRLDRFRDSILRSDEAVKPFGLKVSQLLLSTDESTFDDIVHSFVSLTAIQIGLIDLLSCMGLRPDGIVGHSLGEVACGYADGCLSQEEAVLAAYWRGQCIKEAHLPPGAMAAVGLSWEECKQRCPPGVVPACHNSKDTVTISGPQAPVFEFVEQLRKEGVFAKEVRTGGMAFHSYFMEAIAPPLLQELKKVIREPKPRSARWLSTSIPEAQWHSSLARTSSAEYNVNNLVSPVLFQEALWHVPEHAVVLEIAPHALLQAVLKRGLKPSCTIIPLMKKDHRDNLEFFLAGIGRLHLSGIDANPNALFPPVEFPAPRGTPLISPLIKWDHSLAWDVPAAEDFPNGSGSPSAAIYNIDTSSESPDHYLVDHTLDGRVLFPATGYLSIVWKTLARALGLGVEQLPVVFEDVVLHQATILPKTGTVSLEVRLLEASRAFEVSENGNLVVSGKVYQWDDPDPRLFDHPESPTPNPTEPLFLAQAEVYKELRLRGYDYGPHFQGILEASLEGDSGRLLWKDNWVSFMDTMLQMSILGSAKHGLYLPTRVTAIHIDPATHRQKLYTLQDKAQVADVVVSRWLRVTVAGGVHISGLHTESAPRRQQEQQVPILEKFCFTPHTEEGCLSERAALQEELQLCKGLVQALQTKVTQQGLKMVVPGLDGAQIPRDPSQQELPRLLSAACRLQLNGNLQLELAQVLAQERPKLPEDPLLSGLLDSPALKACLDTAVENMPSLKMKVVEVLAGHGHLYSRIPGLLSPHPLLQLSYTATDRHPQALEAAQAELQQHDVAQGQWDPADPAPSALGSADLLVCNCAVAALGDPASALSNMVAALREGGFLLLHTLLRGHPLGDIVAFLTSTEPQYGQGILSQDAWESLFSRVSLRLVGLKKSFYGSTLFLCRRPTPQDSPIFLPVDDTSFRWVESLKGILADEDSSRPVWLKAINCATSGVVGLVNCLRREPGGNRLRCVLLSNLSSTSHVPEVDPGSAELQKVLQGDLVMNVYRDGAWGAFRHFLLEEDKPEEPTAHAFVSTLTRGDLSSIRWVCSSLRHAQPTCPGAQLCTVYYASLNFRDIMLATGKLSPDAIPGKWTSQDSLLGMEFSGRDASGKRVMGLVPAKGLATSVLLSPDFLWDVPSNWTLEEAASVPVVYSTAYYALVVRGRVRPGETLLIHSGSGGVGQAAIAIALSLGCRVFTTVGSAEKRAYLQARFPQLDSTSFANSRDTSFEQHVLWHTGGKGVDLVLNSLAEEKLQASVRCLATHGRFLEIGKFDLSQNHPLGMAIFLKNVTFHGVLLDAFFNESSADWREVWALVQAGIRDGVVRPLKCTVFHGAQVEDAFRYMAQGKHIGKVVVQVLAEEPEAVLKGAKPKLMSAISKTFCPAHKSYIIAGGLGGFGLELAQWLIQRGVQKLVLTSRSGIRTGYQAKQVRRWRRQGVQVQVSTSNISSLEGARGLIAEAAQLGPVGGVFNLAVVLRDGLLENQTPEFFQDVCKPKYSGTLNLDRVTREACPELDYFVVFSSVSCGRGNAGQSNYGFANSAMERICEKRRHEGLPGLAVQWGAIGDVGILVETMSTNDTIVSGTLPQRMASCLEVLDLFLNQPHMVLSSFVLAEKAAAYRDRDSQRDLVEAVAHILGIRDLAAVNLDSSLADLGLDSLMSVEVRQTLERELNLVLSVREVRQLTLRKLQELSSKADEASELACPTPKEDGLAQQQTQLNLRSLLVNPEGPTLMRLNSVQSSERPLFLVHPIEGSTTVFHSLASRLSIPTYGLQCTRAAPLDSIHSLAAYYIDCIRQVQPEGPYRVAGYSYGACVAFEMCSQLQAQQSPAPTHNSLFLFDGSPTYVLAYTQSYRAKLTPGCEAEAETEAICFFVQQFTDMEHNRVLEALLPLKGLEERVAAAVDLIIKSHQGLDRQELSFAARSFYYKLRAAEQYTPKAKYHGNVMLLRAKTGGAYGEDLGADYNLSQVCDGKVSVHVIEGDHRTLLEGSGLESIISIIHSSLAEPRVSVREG
ADAM10 inh – human ADAM10 inhibitors, primary screen, biochemical, QFRET, HTS | Disintegrin and metalloproteinase domain-containing protein 10 (Homo sapiens), O14672 | recombinant ADAM10, EDANS/DABCYL FRET peptide cleavage, 3 h | inhibition, % at 7 µM | actives 0.62% (n = 370,000) | AID 720582, 2013;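 active = inhibition above a per-campaign cutoff equal to the mean of compounds falling between control-based bounds plus 3 SD, cut at about 20% in these data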
Numbers stand for hits; . = inactive; / = no result given. A selection: hits, their analogues and other compounds. The true share with any hit is near 4.3%.

SMILES | sPLA2-III inh | NR3A LBD binder | ADAM17 inh | FAS TE block | ADAM10 inh
C[C@H](NC(=O)c1nc[nH]c1C(=O)NCc1ccccc1)C(=O)OC(C)(C)C | . | . | . | . | .
O=C(N/N=C/c1cccc(O)c1)c1ccc(COc2cccc3cccnc23)cc1 | . | . | . | . | .
Cc1cc(NC(=O)c2ccccc2F)n(-c2nc3ccccc3[nH]2)n1 | . | . | . | . | .
CC(C)(C)OC(=O)N[C@@H]1C=CC(=O)C1 | . | / | . | / | .
CCOc1cc(/C=C2/C(=O)ON=C2C)ccc1O | . | . | . | . | .
O=C(Nc1ccc(Cl)c(Cl)c1)Nc1ccc(N2CCCC2)c(S(=O)(=O)Nc2ccccc2Cl)c1 | . | 30 | . | . | .
C=CCN1C(=O)[C@@H](CC(=O)NCc2ccc(OC)c(OC)c2)[C@]2(C(=O)OC)CCCCC=C12 | . | / | . | / | .
COc1ccc(/C=N/NC(=O)c2cc3cc(OC)c(OC)cc3[nH]2)cc1 | . | . | . | . | .
CCN(CC)C(=O)CSc1nc2c(sc(=S)n2-c2ccccc2)c(=O)n1-c1ccc(OC)cc1OC | . | 12 | . | . | .
CC1=NOC(=O)/C1=C/c1ccc(O)c(Cl)c1 | . | 20 | . | . | .
CC1CCCCC1C(=O)N1CCC(Oc2cccnc2)CC1 (configuration not stated) | . | / | . | / | .
COc1ccc(/C=C/c2ccc(=O)n(Cc3ccccc3)n2)cc1 | . | 15 | . | . | .
CC(C)OCC1CC(CC(=O)Nc2ccc([N+](=O)[O-])cc2)C(=O)O1 (configuration not stated) | . | 17.6 | . | . | .
CN(C)c1ccc(C(=O)NCC2CCN(C(=O)C(=O)c3cccs3)CC2)cc1 | . | / | . | / | .
O=C(NCc1ccccc1)c1onc(CSc2ccc(Cl)cc2)c1C(=O)NCc1ccccc1 | . | . | . | . | .
COc1ccc(NS(=O)(=O)c2cc(N)ccc2N2CCOCC2)cc1 | . | . | . | . | .
O=C(CSc1nc(Nc2ccccc2)nc(N2CCOCC2)n1)Nc1ccccc1Cl | . | . | . | . | .
CCc1cc(C(=O)OC)c(NC(=O)CC2NCCNC2=O)s1 (configuration not stated) | . | . | . | . | .
COc1ccc(/C=C2\CC3(OC(=O)c4ccco4)CCCN2C3)cc1 (configuration not stated) | . | / | . | / | .
CCn1c(COc2ccc(Cl)cc2)nnc1SCC(=O)Nc1ccc(Oc2ccccc2)cc1 | . | / | . | / | .
COc1ccc(CNC(=O)CN2C(=O)COc3ccc(S(=O)(=O)N4CCC(C)CC4)cc32)cc1 | . | 45 | . | . | .
CC(=O)Nc1ccc(Nc2nc(-c3c(C)nc4ccccn34)cs2)cc1 | . | 13 | . | . | .
O=C(Nc1cccc(C(=O)Nc2ccc(Br)cc2)c1)c1ccccc1 | . | 27.3 | . | . | .
O=C(Nc1cc(S(=O)(=O)N2CCCCC2)ccc1Cl)c1ccccc1NS(=O)(=O)c1ccc(F)cc1 | . | 21 | . | . | .
O=C(Nc1ccc2c(c1)OCCO2)c1oc2ccccc2c1NC(=O)C1CC1 | . | . | . | . | .
SMILES | sPLA2-III inh | NR3A LBD binder | ADAM17 inh | FAS TE block | ADAM10 inh
Cc1cc(C)c2c(=O)n(CC(=O)NCCCN3CCOCC3)sc2n1 | / | 19 | / | . | /
CCOC(=O)c1sc(NC(=O)c2cccs2)cc1C | . | . | . | . | .
Cn1c2ccccc2c(=O)c2ccc(C#Cc3ccc(N)cc3)cc21 | . | 12 | . | . | .
COc1ccc(NC(=S)NNC(=S)Nc2cccc(C(F)(F)F)c2)cc1 | . | 33.6 | . | . | .
Cc1ccc(C(=O)Cn2c(C)cc(C)c(C#N)c2=O)cc1 | . | 13 | . | . | .
O=C(O)CCCC(=O)OCCCc1cc2ccccc2c(=O)o1 | . | / | . | / | .
C=CCN(C)C(C#CCCCC)c1ccccc1 (configuration not stated) | . | / | . | / | .
CCCCNC(=O)C1=C(N)C(C(=O)Nc2ccc(C)c(S(=O)(=O)N3CCCCC3)c2)SC1=Nc1ccc(C)cc1C (configuration not stated) | . | 24 | 16 | . | 40
CC(=O)c1ccc(Nc2nc(C(N)Cc3ccc(C(F)(F)F)cc3)cs2)cc1 (configuration not stated) | . | / | . | . | .
COC(=O)C[C@@H]1CC[C@H]2[C@@H](COc3ccc(NC(=O)NC(C)C)cc3C(=O)N2C)O1 | . | / | . | / | .
CCN(CC)CCCNc1nnc(C)c(=O)[nH]1 | . | 11 | . | . | .
COc1ccc(C2CC(c3cccc(Br)c3)=NN2c2ccc(S(N)(=O)=O)cc2)cc1 (configuration not stated) | . | 27.0 | . | . | .
O=C(Nc1ccc2c(c1)OCO2)Nc1ccc(Cl)cc1Cl | . | 34 | . | . | .
CNC(=S)N(Cc1ccc(OC)cc1)C1CC(=O)N(c2ccc(OC)cc2)C1=O (configuration not stated) | . | 18.3 | . | . | .
O=C(Cc1cccs1)Nc1cccc(-c2nc3cc4ccccc4cc3[nH]2)c1 | . | 28 | . | . | .
O=C(Cc1cccs1)Nc1ccc(C(=O)O)cc1 | . | . | . | . | .
COc1ccc(OC)c(S(=O)(=O)Nc2ccc(C(C)=O)cc2)c1 | . | 11 | . | . | .
O=C(Nc1ccc(C2SCCS2)cc1)c1ccccc1 | . | 14.8 | . | . | .
Cc1ccc(CNC(=O)[C@H](C)NC(=O)C2CCN(C(=O)[C@@H](N)CC(C)C)CC2)cc1 | 20 | . | . | . | .
CCn1c(SCc2c(F)cccc2F)nc2sc3c(c2c1=O)CCCC3 | . | / | . | / | .
CCOc1ccc(Cl)cc1-c1cc(C(=O)Nc2ccc(OC)nc2)[nH]n1 | . | / | . | . | .
CCCCCn1cc(CCC(=O)Nc2ccc(Oc3cccnc3)cc2)c2ccccc21 | . | / | . | / | .
